Screening data deposited in PubChem BioAssay by Broad Institute.
MITF inh: MITF inhibition; 37,000 compounds, 0.28% hits; TRPM1 promoter luciferase, luminescence, 24 h; inhibition, % (test concentration not listed); in the data active = inhibition above about 85%; inconclusive = no clear call, values can overlap the other calls; inactive = below about 68%;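 note: human melanocyte line stably carrying TRPM1 promoter luciferase reporter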
PD-1 reversal: reversal of PD-1 mediated T-cell inhibition; primary human CD4 T cells, PD-L1 beads, CellTiter-Glo 96 h; activation, % (concentration not given with the values); 29,000 tested, under 10 active; AID 2316; call rule not given here
Shh pathway inh: blocks Sonic Hedgehog signaling. Shh-LIGHT2 Gli-luciferase reporter, 30 h. 22,000 compounds, 2.1% hits. inhibition, % (concentration not given with the values);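 active = mean inhibition across valid replicates above about 65%, limit read from the data; inconclusive = mean under the limit, yet half or more replicates past it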;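 note: pathway switched on by Shh-conditioned medium diluted 1 in 25 in low serum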
NOMO-1 viab: STK33 inhibitor candidate reducing NOMO-1 cell viability | NOMO-1 AML viability, CellTiter-Glo luminescence, 72 h | inhibition, % (no concentration beside the values) | 37,000 compounds, 7.5% hits | AID 2330; in the data active = inhibition above about 80%; inconclusive = no clear call, values can overlap the other calls
Numbers stand for hits. Most compounds without a hit are left out; they make up all but 8.1% or so of the library.

For COc1ccc(CN(C)C[C@H]2Oc3ccc(NS(=O)(=O)c4ccccc4)cc3C(=O)N([C@@H](C)CO)C[C@@H]2C)cc1 the results were MITF inh inactive, PD-1 reversal inactive and NOMO-1 viab inactive.
For COc1ccc(C(c2ccc3cccnc3c2O)N2CCOCC2)cc1 (centres undefined) the results were MITF inh inactive, PD-1 reversal inactive, Shh pathway inh 68.3 and NOMO-1 viab 118.4.
For Cc1ccnc(NS(=O)(=O)c2ccc(NC(=O)c3cccs3)cc2)n1 the results were MITF inh inactive and NOMO-1 viab inactive.
For Cc1nn(-c2ccccc2)c(C)c1Sc1n[nH]c(=O)[nH]c1=O the results were MITF inh inactive, PD-1 reversal inactive, Shh pathway inh inactive and NOMO-1 viab inactive.
Screening C[C@@H]1CN([C@@H](C)CO)C(=O)Cc2cc(NS(=O)(=O)c3ccc(F)cc3)ccc2O[C@@H]1CN(C)Cc1ccc(Oc2ccccc2)cc1 returned MITF inh inactive, Shh pathway inh inactive and NOMO-1 viab 122.
For CCOC(=O)c1cc(NC(=O)CSc2nc3ccccc3[nH]2)ccc1Cl the results were MITF inh inactive, PD-1 reversal inactive and NOMO-1 viab 100.
COc1ccc(S(=O)(=O)N(C)C[C@@H]2Oc3c(NC(=O)Nc4ccc(F)cc4)cccc3C(=O)N([C@H](C)CO)C[C@@H]2C)cc1 was read as MITF inh inactive, PD-1 reversal inactive, Shh pathway inh 67.9 and NOMO-1 viab inactive.
Screening C[C@H]1CN([C@@H](C)CO)C(=O)c2cccc(NC(=O)C3CCCCC3)c2O[C@H]1CN(C)S(=O)(=O)c1ccc(F)cc1 returned MITF inh inactive, PD-1 reversal inactive, Shh pathway inh 82 and NOMO-1 viab inactive.
`O=C(CN1C(=O)C2C3CCC(C3)C2C1=O)Nc1cccc(C(=O)O)c1` (centres undefined) gave MITF inh inactive, PD-1 reversal inactive and NOMO-1 viab inactive.
For C=C1CC(O)C2C(=C)C(=O)OC2C2C(=C)C(OC3OC(CO)C(O)C(OC(=O)/C=C/c4ccc(O)c(O)c4)C3O)CC12 (centres undefined) the results were Shh pathway inh inactive.
Screening Cc1coc(C)c1C(=O)CC1(O)C(=O)N(Cc2ccccc2)c2ccccc21 (centres undefined) returned MITF inh inactive, PD-1 reversal inactive and NOMO-1 viab inactive.
For COc1ccc(OC)c(NC(=O)CC2NCCNC2=O)c1 (centres undefined) the results were MITF inh inactive, PD-1 reversal inactive and NOMO-1 viab inactive.
For C[C@@H]1CN([C@@H](C)CO)C(=O)Cc2cc(NC(=O)Nc3ccccc3)ccc2O[C@@H]1CN(C)CC1CCCCC1 the results were MITF inh inactive, Shh pathway inh inactive and NOMO-1 viab inconclusive.
`C[C@@H]1CN([C@H](C)CO)C(=O)Cc2cc(NS(=O)(=O)c3ccc(F)cc3)ccc2O[C@H]1CN(C)CC1CC1` gave MITF inh inactive, PD-1 reversal inactive, Shh pathway inh inactive and NOMO-1 viab inactive.
For O=C(CC1(O)C(=O)Nc2ccc(Br)cc21)c1ccc(NS(=O)(=O)c2ccccc2)cc1 (centres undefined) the results were MITF inh inactive, PD-1 reversal inactive and NOMO-1 viab inactive.
`COC(=O)c1ccc(Cl)c(NC(=O)CN(c2ccccc2Br)S(C)(=O)=O)c1` gave MITF inh inactive, PD-1 reversal inactive and NOMO-1 viab 94.7.
`COc1cccc2c1C(=O)c1c(O)c3c(c(O)c1C2=O)C[C@@](O)(C(=O)CO)C[C@@H]3OC1CC(N)C(O)C(C)O1` (some centres undefined) gave MITF inh inactive, PD-1 reversal inactive, Shh pathway inh 83 and NOMO-1 viab 98.
`CC(C)NC(=O)Nc1cccc2c1O[C@@H](CN(C)Cc1ccc(C(=O)Nc3ccccc3N)cc1)[C@@H](C)CN([C@H](C)CO)C2=O` gave MITF inh inactive, PD-1 reversal inactive and NOMO-1 viab inactive.
`c1ccc(-c2cnc3nonc3n2)cc1` gave MITF inh inactive, PD-1 reversal inactive, Shh pathway inh 82.4 and NOMO-1 viab 114.5.
C[C@@H]1CN([C@H](C)CO)C(=O)c2cc(NC(=O)Nc3ccc(C(F)(F)F)cc3)ccc2O[C@H]1CN(C)Cc1ccc(-c2ccccc2)cc1 was read as MITF inh inactive, PD-1 reversal inactive, Shh pathway inh inactive and NOMO-1 viab 126.
`CCc1cc(C(=O)OC)c(NC(=S)Nc2ccc(S(=O)(=O)N3CCOCC3)cc2)s1` gave MITF inh inactive and NOMO-1 viab inactive.
Screening COc1ccc(CN(C)C[C@@H]2Oc3c(NC(=O)Nc4ccc(C(F)(F)F)cc4)cccc3C(=O)N([C@@H](C)CO)C[C@@H]2C)cc1 returned MITF inh inactive, Shh pathway inh inactive and NOMO-1 viab inactive.
For Cc1ccc(S(=O)(=O)N(C)C[C@@H]2Oc3c(NC(=O)C4CCCCC4)cccc3C(=O)N([C@@H](C)CO)C[C@@H]2C)cc1 the results were MITF inh inactive, PD-1 reversal inactive, Shh pathway inh 104 and NOMO-1 viab inactive.
`COc1ccc(NC(=O)Nc2cccc3c2O[C@H](CN(C)Cc2ccc(C(F)(F)F)cc2)[C@@H](C)CN([C@H](C)CO)C3=O)cc1` gave MITF inh inactive, PD-1 reversal inactive, Shh pathway inh inactive and NOMO-1 viab 106.2.
COc1ccc(NC(=O)Nc2ccc3c(c2)C(=O)N([C@H](C)CO)C[C@H](C)[C@H](CN(C)Cc2ccc(C(=O)Nc4ccccc4N)cc2)O3)cc1 was read as MITF inh inactive, PD-1 reversal inactive and NOMO-1 viab inactive.
For C[C@H]1CN([C@@H](C)CO)C(=O)c2cc(NC(=O)Nc3ccc(C(F)(F)F)cc3)ccc2O[C@H]1CN(C)Cc1ccc(C(=O)O)cc1 the results were MITF inh inactive, PD-1 reversal inactive and NOMO-1 viab inactive.
COc1ccc(CN(C)C[C@H]2Oc3c(NC(=O)Nc4ccc(C(F)(F)F)cc4)cccc3C(=O)N([C@@H](C)CO)C[C@@H]2C)cc1 was read as MITF inh inactive, PD-1 reversal inactive, Shh pathway inh inconclusive and NOMO-1 viab 101.0.
`C[C@H]1CN([C@@H](C)CO)C(=O)Cc2cc(NS(=O)(=O)c3ccc(F)cc3)ccc2O[C@@H]1CN(C)CC1CCCCC1` gave MITF inh inactive, PD-1 reversal inactive, Shh pathway inh inactive and NOMO-1 viab 123.
CS/C(NCC1CC1)=C(/C#N)C(=O)c1ccc(Cl)cc1 was read as MITF inh inactive, PD-1 reversal inactive and NOMO-1 viab 111.2.
`O=C(c1ccccc1)c1ccc(-c2ccccc2)cc1` gave MITF inh inactive, PD-1 reversal inactive, Shh pathway inh inactive and NOMO-1 viab 91.
COc1ccc2c(c1)O[C@H]1c3ccc(O)cc3OC[C@@H]21 was read as MITF inh inactive, PD-1 reversal inactive, Shh pathway inh inactive and NOMO-1 viab inactive.
For CCC1(COC(NC(=O)c2ccc(Cl)cc2Cl)(C(F)(F)F)C(F)(F)F)COC1 the results were MITF inh inactive, PD-1 reversal inactive, Shh pathway inh inactive and NOMO-1 viab inactive.
